Molecules are shown by their SMILES. About 83,000 compounds went through this panel and 20% of them were active in at least one assay; those are over-represented in the sample as a whole.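 Step 1: grow cells in 96-well plates. Step 2: add test compound at a single concentration. Step 3: incubate 48 h. Step 4: record percent growth.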 A number with no mark means an inactive call. Activity calls are given as the source filed them. The calls were made as follows: active = growth percent below 10; inactive = the rest.

Results on 18 molecules are retold here after PubChem BioAssay (NCI).

Some test systems named below: DU-145 prostate; MALME-3M melanoma; MDA-MB-231 breast; RXF 393 renal; SF-268 CNS; SF-295 CNS; SF-539 CNS; UACC-257 melanoma; M14 melanoma.
Assay in all cases: NCI-60 one-dose screen, 48 h (100 = growth as untreated, 0 = no growth, -100 = all killed)
Common to all, as to conditions: 10 µM unless noted

In the case of `C=C1C(=O)O[C@H]2[C@H]1CC/C(COC(=O)NCc1ccc(OC)c(OC)c1)=C\CC[C@@]1(C)O[C@@H]21`, the growth in the assay with DU-145 prostate was 28.6%; in the assay with MALME-3M melanoma it was 61.5%; with MDA-MB-231 breast, 55%; with RXF 393 renal, 20.7%; in the assay on SF-268 CNS it was 79.8%; in the assay with SF-295 CNS it was 88.2%. The growth in the assay with SF-539 CNS is 42.9%; in the assay on UACC-257 melanoma, 64.2%; with M14 melanoma it was 61.5%.
As to `CC[N+](CC)=c1sc2c(s1)C(c1ccc(Cl)cc1)Oc1ccc(Cl)cc1-2` (configuration not stated), the growth with DU-145 prostate is 24.4%; in the assay with MALME-3M melanoma, -9.37% (active); in the assay on MDA-MB-231 breast, -38% (active); in the assay on RXF 393 renal, 10.7%; in the assay on SF-268 CNS, 24%; in the assay with SF-295 CNS, 2.98% (active). Besides, the growth with SF-539 CNS was -22.1% (active); in the assay on UACC-257 melanoma, -7.21% (active); with M14 melanoma, 17.3%.
Turning to `CC(C)(CCCN=C(N)Nc1ccc(Cl)cc1)c1ccc(F)cc1`, the growth was 80.1% in the assay with DU-145 prostate; 64.3% in the assay with MALME-3M melanoma; 41% with MDA-MB-231 breast; 88.7% in the assay with RXF 393 renal; 72.6% in the assay with SF-268 CNS; 53.1% in the assay with SF-295 CNS. Further, the growth is 76.1% in the assay on SF-539 CNS, 86.6% with UACC-257 melanoma and 51.5% in the assay on M14 melanoma.
As to `Cn1ccnc1C(=O)/C=C/c1ccc(CC(=O)Nc2ccccc2)cc1`, the growth in the assay with DU-145 prostate is 10.3%; in the assay with MALME-3M melanoma, 72.8%; in the assay with MDA-MB-231 breast, 12.6%; in the assay with RXF 393 renal it was 12.1%; in the assay with SF-268 CNS, 10.6%; in the assay on SF-295 CNS, 26.2%. Moreover, the growth was -18.5% (active) with SF-539 CNS, 78.7% in the assay with UACC-257 melanoma and 27.8% in the assay on M14 melanoma.
For `c1ccc2[nH]c(-c3ccc(Nc4nc(N5CCCC5)nc5[nH]ncc45)cc3)nc2c1`, the growth with DU-145 prostate was -6.9% (active); in the assay on MALME-3M melanoma it was -71.5% (active); in the assay with MDA-MB-231 breast, -48.5% (active); with RXF 393 renal, -81.5% (active); in the assay with SF-268 CNS, -7.79% (active); with SF-295 CNS it was -63.3% (active). In addition, the growth was -68.1% (active) in the assay with SF-539 CNS, -90.5% (active) in the assay with UACC-257 melanoma and -78% (active) with M14 melanoma.
Consider `COC(=O)[C@@H]1CCCN1C(=O)[C@@H]1CCCN1C(=O)[C@H](Cc1ccccc1)NC(=S)Nc1cc(C(F)(F)F)cc(C(F)(F)F)c1`, for which the growth is 40.4% with DU-145 prostate; 94.8% with MALME-3M melanoma; 62.8% in the assay with MDA-MB-231 breast; 83.8% with RXF 393 renal; 35% in the assay with SF-268 CNS; 92.9% in the assay on SF-295 CNS. In addition, the results for the growth in the assay on SF-539 CNS, in the assay on UACC-257 melanoma and in the assay on M14 melanoma were 94%, 11.8% and 89.3%, respectively.
Regarding `O=c1ccccc(-c2ccc(-c3ccco3)cc2)c1O`, the growth in the assay on DU-145 prostate was 19.7%; in the assay with MALME-3M melanoma, 15.1%; in the assay with MDA-MB-231 breast it was 40.2%; in the assay on RXF 393 renal it was 43.9%; with SF-268 CNS it was 11%; in the assay with SF-295 CNS, 20.5%. In addition, the growth in the assay on SF-539 CNS is -2.44% (active); in the assay with UACC-257 melanoma, 0.169% (active); in the assay on M14 melanoma, -2.99% (active).
For the molecule `CSc1ccc(-c2ccccc(=O)c2O)cc1`, the growth is 21% in the assay on DU-145 prostate; 15.6% in the assay with MALME-3M melanoma; 36.8% in the assay with MDA-MB-231 breast; 39.3% in the assay with RXF 393 renal; 11.5% in the assay on SF-268 CNS; 19.4% with SF-295 CNS. In addition, the growth was 4.03% (active) in the assay with SF-539 CNS, -4.11% (active) in the assay with UACC-257 melanoma and -6.35% (active) in the assay with M14 melanoma.
Turning to `Clc1ccc2c(NCCNc3nc(N4CCCCC4)nc4ccccc34)ccnc2c1`, the growth in the assay with DU-145 prostate is 26.4%; with MALME-3M melanoma, -79.8% (active); in the assay with MDA-MB-231 breast, -85% (active); in the assay on RXF 393 renal it was -40.2% (active); in the assay on SF-268 CNS, 2.98% (active); in the assay on SF-295 CNS, -81.3% (active). In addition, the growth with SF-539 CNS is -83.6% (active); in the assay on UACC-257 melanoma, -70.2% (active); in the assay on M14 melanoma, -79.7% (active).
With `COc1ccc(-c2nnc(SCC(=O)c3ccc(Cl)cc3)o2)cc1`, the growth was 108% in the assay on DU-145 prostate; 106% in the assay on MALME-3M melanoma; 98.7% in the assay on MDA-MB-231 breast; 113% in the assay on RXF 393 renal; 101% in the assay on SF-268 CNS; 101% with SF-295 CNS. The growth in the assay on SF-539 CNS was 95.6%; with UACC-257 melanoma it was 107%; in the assay on M14 melanoma it was 106%.
Take `COc1cc(-c2nn(-c3ccc(Br)cc3)cc2C(=O)O)ccc1O`: the growth is 103% in the assay on DU-145 prostate; 110% in the assay with MALME-3M melanoma; 126% in the assay on MDA-MB-231 breast; 109% with RXF 393 renal; 87.8% in the assay on SF-268 CNS; 101% in the assay with SF-295 CNS. Besides, the values for the growth with SF-539 CNS, in the assay on UACC-257 melanoma and with M14 melanoma were 128%, 107% and 102%, respectively.
`COc1ccc(CN2c3ccccc3Sc3ccccc32)c(C(F)(F)F)c1`: the growth with DU-145 prostate is 21%; in the assay with MALME-3M melanoma it was 92.7%; in the assay on MDA-MB-231 breast it was 40.6%; with RXF 393 renal, -9.74% (active); in the assay on SF-268 CNS, 56.4%; in the assay with SF-295 CNS, 2.22% (active). Moreover, the growth in the assay on SF-539 CNS is -12.4% (active); in the assay on UACC-257 melanoma, 53.9%; in the assay on M14 melanoma, 7.59% (active).
Turning to `O=C(Cc1ccc(/C=C/C(=O)c2ncc[nH]2)cc1)Nc1ccccc1`, the growth is 17.8% in the assay with DU-145 prostate; 98.2% in the assay on MALME-3M melanoma; 70.7% in the assay on MDA-MB-231 breast; 42.9% in the assay on RXF 393 renal; 51.5% in the assay on SF-268 CNS; 69.7% with SF-295 CNS. Also, the growth was -23.3% (active) with SF-539 CNS, 97.2% with UACC-257 melanoma and 73.6% in the assay with M14 melanoma.
Regarding `COc1ccc(CN2c3ccccc3Oc3ccccc32)cc1O`, the growth in the assay with DU-145 prostate was 36.8%; in the assay with MALME-3M melanoma it was 45.1%; in the assay on MDA-MB-231 breast, 56.6%; in the assay with RXF 393 renal it was 50.1%; with SF-268 CNS it was 57.4%; in the assay with SF-295 CNS it was 14.5%. Moreover, the growth in the assay on SF-539 CNS is 16.3%; in the assay on UACC-257 melanoma it was 39.1%; with M14 melanoma, 18%.
Regarding `COc1ccc(CN2c3ccccc3Sc3ccccc32)cc1O`, the growth in the assay with DU-145 prostate was 17.9%; with MALME-3M melanoma, 71.9%; in the assay with MDA-MB-231 breast it was 41.2%; with RXF 393 renal, -9.86% (active); with SF-268 CNS it was 45.6%; in the assay on SF-295 CNS, 4.23% (active). Further, the growth in the assay with SF-539 CNS is -11% (active); in the assay with UACC-257 melanoma, 52.5%; with M14 melanoma, 14.4%.
As to `COc1cc(-c2nn(-c3ccc(C(=O)O)cc3)cc2C(=O)O)ccc1O`, the growth was 89.3% with DU-145 prostate; 57.1% in the assay with MALME-3M melanoma; 93.3% in the assay with MDA-MB-231 breast; 91.5% in the assay on RXF 393 renal; 70.3% in the assay with SF-268 CNS; 94.4% in the assay on SF-295 CNS. Besides, the growth with SF-539 CNS is 47.7%; with UACC-257 melanoma it was 103%; in the assay on M14 melanoma it was 33.5%.
For the molecule `CCOc1ccc(C(C)=O)cc1NC(=O)c1cccc(-c2nnn(CC)n2)c1`, the growth was 16.7% in the assay on DU-145 prostate; 47.2% in the assay on MALME-3M melanoma; 47.9% in the assay on MDA-MB-231 breast; -1.89% (active) in the assay with RXF 393 renal; 59% in the assay on SF-268 CNS; 7.49% (active) in the assay with SF-295 CNS. The results for the growth in the assay on SF-539 CNS, in the assay on UACC-257 melanoma and with M14 melanoma were -16.7% (active), 57.1% and 9.12% (active), respectively.
Turning to `Cc1cc(N2CCCC2)nc(NC2CCCC(Nc3ccnc4cc(Cl)ccc34)C2)n1` (configuration not stated), the growth with DU-145 prostate was -21.8% (active); in the assay with MALME-3M melanoma it was -80.4% (active); in the assay on MDA-MB-231 breast, -77% (active); in the assay with RXF 393 renal, -84.5% (active); in the assay with SF-268 CNS, -36.7% (active); with SF-295 CNS, -80.8% (active). Moreover, the growth in the assay on SF-539 CNS is -92.5% (active); in the assay with UACC-257 melanoma it was -84.3% (active); with M14 melanoma, -83.6% (active).
